Data from PubChem BioAssay (Tox21).
Results filed as inconclusive are left out. Entries that show only a call come without a potency. Values without a mark were called inactive. Calls of active or inactive are those of the source. Unless noted, calls follow the shape of the dose curve; as a rule, active = well fitted curve in the direction sought with a large enough effect in the repeat runs; inconclusive = weak or mixed curves; inactive = no such curve, though single readings can be large; an effect the other way counts as inactive or inconclusive.

What was measured:
[1] = qHTS assay to identify small molecule that activate the aryl hydrocarbon receptor (AhR) signaling pathway - cell viability counter screen (AID 743086);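 also: HepG2 liver cells carrying the AhR DRE luciferase reporter; series mostly up to about 70 µM; nearly all actives have a fitted effect of over 45% in size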
Method in brief: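 HepG2-AhR-luc (HG2L7.5c1) cells, 4000/well, treated 24 h at 37 C with compound; viability measured as CellTiter-Fluor fluorescence after 30 min in the same wells as the luciferase read.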

[2] = target: Peroxisome proliferator-activated receptor gamma (Homo sapiens) (UniProt P37231); experiment: qHTS assay to identify small molecule agonists of the peroxisome proliferator-activated receptor gamma (PPARg) signaling pathway (AID 743094; active = well fitted activation curve with a large enough effect in the signal ratio in the repeat runs, not every such curve was filed as active; the % refers to the signal ratio)
Sequence of Peroxisome proliferator-activated receptor gamma (Homo sapiens) (P37231 whole entry, looked up): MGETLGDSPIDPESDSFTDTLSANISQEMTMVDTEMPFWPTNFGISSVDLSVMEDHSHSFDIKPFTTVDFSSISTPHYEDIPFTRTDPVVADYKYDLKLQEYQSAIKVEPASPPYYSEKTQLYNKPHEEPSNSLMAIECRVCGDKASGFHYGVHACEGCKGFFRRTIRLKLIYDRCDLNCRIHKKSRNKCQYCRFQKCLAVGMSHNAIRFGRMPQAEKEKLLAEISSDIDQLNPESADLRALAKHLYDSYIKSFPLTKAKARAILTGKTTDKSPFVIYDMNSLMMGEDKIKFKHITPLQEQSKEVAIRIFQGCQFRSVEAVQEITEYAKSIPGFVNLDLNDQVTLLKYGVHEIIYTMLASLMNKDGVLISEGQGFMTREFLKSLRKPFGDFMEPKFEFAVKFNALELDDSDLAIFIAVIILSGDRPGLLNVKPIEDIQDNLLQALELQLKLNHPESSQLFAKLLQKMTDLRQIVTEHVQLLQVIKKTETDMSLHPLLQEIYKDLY
Method in brief: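 Cell-based bla reporter, HEK293H background, PPARg-driven UAS. Pre-incubation 5 h, 37C, 5% CO2. Compound 17 h, 37C. Substrate 1 h RT; fluorescence.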

[3] = qHTS assay to identify small molecule antagonists of the peroxisome proliferator-activated receptor gamma (PPARg) signaling pathway - cell viability counter screen (AID 743194); also: nearly all actives have a fitted effect of over 55% in size
Method in brief: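 Cytotoxicity counter screen in PPARg-bla HEK293H cells, same wells as reporter assay. Compounds plus 50 nM rosiglitazone (final) for 17 h at 37 C, then viability read by CellTiter-Glo luminescence.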

[4] = qHTS assay for small molecule agonists of the antioxidant response element (ARE) signaling pathway (AID 743202; active = well fitted activation curve with a large enough effect in the signal ratio in the repeat runs, not every such curve was filed as active; the % refers to the signal ratio)
Method in brief: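 HepG2 ARE-bla reporter line, 2,000 cells/well; 5 h preincubation 37 C/5% CO2; compound (DMSO) 16 h 37 C; B/G FRET substrate 2 h RT; fluorescence intensity.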

[5] = qHTS assay for small molecule agonists of the antioxidant response element (ARE) signaling pathway - cell viability counter screen (AID 743203; calls by dose curve; also: nearly all actives have a fitted effect of over 55% in size; also: potency is read from the fitted curve at half-maximal effect)
Method in brief: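 Measured in the same wells as the beta-lactamase ARE reporter, this read-out is CellTiter-Glo luminescence from HepG2 ARE-bla cells given compounds for 16 hrs.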

[6] = qHTS assay for small molecule activators of the heat shock response signaling pathway - cell viability counter screen (AID 743209); also: nearly all actives have a fitted effect of over 50% in size
Method in brief: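 Same-well multiplex: after 2.5 h room-temperature incubation with LiveBLAzer B/G substrate and fluorescence reading, CellTiter-Glo reagent was added to HSE-bla HeLa cells that had received compound for 5 h at 37 C; luminescence read after 30 min.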

[7] = qHTS assay for small molecule activators of the heat shock response signaling pathway (AID 743210; active = well fitted activation curve with a large enough effect in the signal ratio in the repeat runs, with a control signal flat, not every such curve was filed as active; the % refers to the signal ratio;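 also: HeLa cells with beta-lactamase reporter driven by heat shock elements; series mostly up to about 63 µM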)
Method in brief: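 Beta-lactamase reporter read-out: FRET substrate fluorescence after 2.5 h at RT, following 5 h compound treatment at 37 C of HeLa cells carrying HSE-driven bla reporter; quantitative HTS format.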

[8] = qHTS assay to identify small molecule agonists of the peroxisome proliferator-activated receptor delta (PPARd) signaling pathway - cell viability counter screen (AID 743211); also: nearly all actives have a fitted effect of over 55% in size
Method in brief: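 Viability was measured as CellTiter-Glo luminescence (30 min, room temperature) in the same wells as the beta-lactamase readout. GeneBLAzer PPARd UAS-bla HEK293H cells received compound after 5 h plating and were incubated 17 h at 37 C.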

[9] = target: Peroxisome proliferator-activated receptor delta (Homo sapiens) (UniProt Q03181); experiment: qHTS assay to identify small molecule agonists of the peroxisome proliferator-activated receptor delta (PPARd) signaling pathway (AID 743212; calls by dose curve)
Sequence of Peroxisome proliferator-activated receptor delta (Homo sapiens) (Q03181 whole entry, looked up): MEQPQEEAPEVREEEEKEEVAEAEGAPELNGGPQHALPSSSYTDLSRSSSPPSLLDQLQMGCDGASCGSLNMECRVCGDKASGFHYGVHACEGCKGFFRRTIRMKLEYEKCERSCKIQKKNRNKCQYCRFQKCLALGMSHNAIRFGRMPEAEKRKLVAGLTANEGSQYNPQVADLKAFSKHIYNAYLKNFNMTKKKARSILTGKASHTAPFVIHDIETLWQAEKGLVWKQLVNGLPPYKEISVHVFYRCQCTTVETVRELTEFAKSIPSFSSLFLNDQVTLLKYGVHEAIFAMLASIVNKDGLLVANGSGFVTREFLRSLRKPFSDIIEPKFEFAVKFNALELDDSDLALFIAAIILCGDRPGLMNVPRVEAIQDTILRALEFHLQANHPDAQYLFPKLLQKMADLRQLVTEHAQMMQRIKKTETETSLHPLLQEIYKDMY
Method in brief: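 Read-out: beta-lactamase FRET fluorescence after 2 h room-temperature incubation with LiveBLAzer B/G substrate. Cells were HEK293H carrying a UAS-bla reporter for PPARd, treated at 37 C with DMSO-dissolved compounds.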

[10] = qHTS assay to identify small molecule antagonists of the peroxisome proliferator-activated receptor delta (PPARd) signaling pathway - cell viability counter screen (AID 743213); also: nearly all actives have a fitted effect of over 50% in size
Method in brief: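 Luminescence from CellTiter-Glo, added after the bla read and incubated 30 min at room temperature, gives viability of HEK293H PPARd-bla cells exposed to compounds for 17 h at 37 C with 300 nM L165041.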

[11] = target: Peroxisome proliferator-activated receptor delta (Homo sapiens) (UniProt Q03181); experiment: qHTS assay to identify small molecule antagonists of the peroxisome proliferator-activated receptor delta (PPARd) signaling pathway (AID 743215; active = well fitted inhibition curve with a large enough effect in the signal ratio in the repeat runs, not every such curve was filed as active; the % refers to the signal ratio;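 also: cells stimulated with agonist L165041 at 300 nM final during compound exposure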; also: potency is read from the fitted curve at half-maximal effect)
Method in brief: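 Fluorescence from cleaved LiveBLAzer B/G FRET substrate (2 h, room temperature) reports PPARd-driven beta-lactamase in HEK293H UAS-bla cells. Cells had been treated 17 h at 37 C with compound plus 300 nM final L165041.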

[12] = target: Bile acid receptor (Homo sapiens) (UniProt Q96RI1); experiment: qHTS assay to identify small molecule antagonists of the farnesoid-X-receptor (FXR) signaling pathway (AID 743217; active = well fitted inhibition curve with a large enough effect in the signal ratio in the repeat runs, not every such curve was filed as active; the % refers to the signal ratio)
Sequence of Bile acid receptor (Homo sapiens) (Q96RI1 whole entry, looked up): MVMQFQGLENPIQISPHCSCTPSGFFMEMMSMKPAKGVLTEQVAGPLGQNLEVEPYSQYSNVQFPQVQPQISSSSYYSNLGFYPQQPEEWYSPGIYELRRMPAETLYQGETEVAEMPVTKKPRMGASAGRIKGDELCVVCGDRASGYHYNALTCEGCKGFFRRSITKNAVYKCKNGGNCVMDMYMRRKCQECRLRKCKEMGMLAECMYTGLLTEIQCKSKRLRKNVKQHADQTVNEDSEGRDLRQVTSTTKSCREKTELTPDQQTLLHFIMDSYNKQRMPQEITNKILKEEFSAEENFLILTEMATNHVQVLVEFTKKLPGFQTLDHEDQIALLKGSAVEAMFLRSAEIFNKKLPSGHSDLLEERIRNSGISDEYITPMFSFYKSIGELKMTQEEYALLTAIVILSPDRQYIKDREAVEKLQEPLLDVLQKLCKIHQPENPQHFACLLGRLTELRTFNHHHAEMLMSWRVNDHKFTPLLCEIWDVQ
Method in brief: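 FRET fluorescence after 2 h room-temperature LiveBLAzer loading gives the readout. Prior step: FXR-bla HEK 293T cells, seeded and incubated 5 h, received test compounds plus 50 uM final CDCA for 16 h at 37 °C.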

[13] = target: Bile acid receptor (Homo sapiens) (UniProt Q96RI1); experiment: qHTS assay to identify small molecule agonists of the farnesoid-X-receptor (FXR) signaling pathway (AID 743220; active = well fitted activation curve with a large enough effect in the signal ratio in the repeat runs, not every such curve was filed as active; the % refers to the signal ratio)
Method in brief: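 FXR-UAS-bla HEK 293T cells carrying a UAS-driven beta-lactamase reporter were plated for 5 h at 37C/5% CO2, then exposed to DMSO-dissolved Tox21 10K compounds for 16 h at 37C. A LiveBLAzer B/G FRET substrate was loaded for 2 h at room temperature before fluorescence reading.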

[14] = qHTS assay to identify small molecule antagonists of the farnesoid-X-receptor (FXR) signaling pathway - cell viability counter screen (AID 743221; active = well fitted cell-killing curve with a large enough effect in the repeat runs, not every such curve was filed as active; also: nearly all actives have a fitted effect of over 50% in size)
Method in brief: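 Cytotoxicity counter screen run in the FXR-bla reporter wells: HEK 293T cells exposed to compound with 50 uM (final) chenodeoxycholic acid for 16 h, 37 C, then viability measured by CellTiter-Glo luminescence after 30 min, room temperature.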

[15] = target: Vitamin D3 receptor (Homo sapiens) (UniProt P11473); experiment: qHTS assay to identify small molecule agonists of the vitamin D receptor (VDR) signaling pathway (AID 743222; calls by dose curve)
Sequence of Vitamin D3 receptor (Homo sapiens) (P11473 whole entry, looked up): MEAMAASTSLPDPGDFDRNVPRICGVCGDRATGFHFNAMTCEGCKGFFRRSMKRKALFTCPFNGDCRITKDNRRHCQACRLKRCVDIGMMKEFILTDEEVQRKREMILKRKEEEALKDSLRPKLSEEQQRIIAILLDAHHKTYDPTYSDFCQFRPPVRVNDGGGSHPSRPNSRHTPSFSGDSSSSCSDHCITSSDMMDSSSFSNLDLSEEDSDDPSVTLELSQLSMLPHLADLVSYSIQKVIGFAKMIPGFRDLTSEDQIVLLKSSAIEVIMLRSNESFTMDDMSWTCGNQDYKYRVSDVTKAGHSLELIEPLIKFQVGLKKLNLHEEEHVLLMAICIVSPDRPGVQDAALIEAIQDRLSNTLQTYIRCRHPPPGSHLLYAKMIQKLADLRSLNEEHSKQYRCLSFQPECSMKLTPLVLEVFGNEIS
Method in brief: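 Following 4 h attachment at 37C, VDR-bla cells (2,000 per well) received DMSO-dissolved compounds or controls. After 16 h incubation, LiveBLAzer B/G FRET substrate was added and fluorescence read 2 h later at room temperature.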

[16] = target: Vitamin D3 receptor (Homo sapiens) (UniProt P11473); experiment: qHTS assay to identify small molecule antagonists of the vitamin D receptor (VDR) signaling pathway (AID 743223; active = well fitted inhibition curve with a large enough effect in the signal ratio in the repeat runs, not every such curve was filed as active; the % refers to the signal ratio)
Method in brief: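 Antagonist mode: compound added to VDR-bla cells alongside agonist 1alpha,25-dihydroxyvitamin D3 (3 nM final), incubation 16 h at 37C. Read-out is LiveBLAzer FRET fluorescence, 2 h at room temperature.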

[17] = qHTS assay to identify small molecule agonists of the vitamin D receptor (VDR) signaling pathway - cell viability counter screen (AID 743224); also: series mostly up to about 63 µM; nearly all actives have a fitted effect of over 50% in size
Method in brief: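 In parallel with the bla FRET readout, cytotoxicity toward VDR-bla cells after 16 h compound exposure was assessed by CellTiter-Glo, with luminescence recorded after a 30 min room-temperature incubation.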

[18] = target: Peroxisome proliferator-activated receptor gamma (Homo sapiens) (UniProt P37231); experiment: qHTS assay to identify small molecule antagonists of the peroxisome proliferator-activated receptor gamma (PPARg) signaling pathway (AID 743191; calls by dose curve; also: nearly all actives have a fitted effect of over 30% in size; also: potency is read from the fitted curve at half-maximal effect)
Method in brief: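 GeneBLAzer PPARg UAS-bla HEK293H cells, 5 h post-plating, exposed to compounds 17 h at 37C. LiveBLAzer B/G FRET substrate added for 1 h at room temperature; beta-lactamase reporter read by fluorescence intensity.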

[19] = qHTS assay to identify small molecule agonists of the farnesoid-X-receptor (FXR) signaling pathway - cell viability counter screen (AID 743218); also: nearly all actives have a fitted effect of over 45% in size
Method in brief: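 Readout: CellTiter-Glo luminescence, 30 min RT, multiplexed after the FXR-bla FRET reading. HEK 293T FXR-UAS-bla cells received compound 5 h post-plating and were incubated 16 h at 37 C.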

SMILES | Potency [1] | outcome [2] | Potency [3] | Potency [4] | Potency [5] | Potency [6] | Potency [7] | Potency [8] | outcome [9] | Potency [10] | Potency [11] | outcome [12] | Potency [13] | Potency [14] | outcome [15] | outcome [16] | Potency [17] | Potency [18] | Potency [19]
CC(C)OC(=O)c1ccccc1C(=O)OC(C)C | inactive | inactive | inactive | inactive | inactive | inactive | inactive | inactive | inactive | inactive | inactive | inactive | inactive | inactive | inactive | inactive | inactive |  | 
CC(C)(O)CCc1ccccc1 | inactive | inactive | inactive | inactive | inactive | inactive | inactive |  | inactive | inactive | inactive | inactive | inactive |  | inactive |  | inactive | inactive | inactive
COc1ccc(/C=C/C(=O)c2ccc(OC)cc2OC)cc1 | inactive | inactive | inactive |  | inactive | inactive |  | inactive | inactive |  | 11.9 µM (active) |  | inactive | inactive | inactive |  | inactive | 9.44 µM (active) | inactive
O=[N+]([O-])c1ccc2ncccc2c1 | inactive | inactive | inactive | inactive | inactive | inactive | inactive | inactive | inactive | inactive | inactive | inactive | inactive | inactive | inactive | inactive | inactive |  | 
CCCCCCC(O)CCOC(C)=O (stereo not given) | inactive | inactive | inactive | inactive | inactive |  | inactive |  | inactive | inactive | inactive | inactive | inactive | inactive | inactive |  | inactive |  | inactive
c1ccc(CNc2ncnc3c2ncn3C2CCCCO2)cc1 (stereo not given) | inactive | inactive | inactive |  | inactive | inactive | inactive |  | inactive |  | inactive | inactive | inactive | inactive | inactive |  | inactive |  | 
O=C(/C=C/c1ccc([N+](=O)[O-])cc1)c1ccccc1 | inactive | inactive | inactive | inactive | inactive |  | inactive |  | inactive |  | inactive |  |  | inactive | inactive |  | inactive | inactive | inactive
CCN(CC)C(=O)N1CCN(C)CC1 | inactive | inactive | inactive | inactive | inactive |  | inactive | inactive | inactive |  | inactive | inactive | inactive | inactive | inactive | inactive | inactive | inactive | 
CSCC[C@H](NC(=O)[C@H](Cc1c[nH]c2ccccc12)NC(=O)CCNC(=O)OC(C)(C)C)C(=O)N[C@@H](CC(=O)O)C(=O)N[C@@H](Cc1ccccc1)C(N)=O | inactive | inactive | inactive | inactive |  | inactive | inactive | inactive | inactive | inactive | inactive | inactive | inactive | inactive |  |  | inactive | inactive | inactive
CCCOC(=O)c1c(Cl)c(Cl)c(Cl)c(Cl)c1C(=O)OCCC | inactive | inactive |  |  | inactive | inactive | inactive |  | inactive | inactive | inactive |  |  | inactive | inactive | inactive | inactive |  | 
Cc1ccc(NC(=O)N(C)C)cc1NC(=O)N(C)C | inactive | inactive | inactive | inactive | inactive | inactive | inactive |  | inactive | inactive | inactive | inactive | inactive | inactive | inactive | inactive | inactive | inactive | inactive
NC(=O)c1ccccc1[N+](=O)[O-] | inactive | inactive | inactive |  | inactive | inactive | inactive |  | inactive | inactive | inactive |  |  | inactive |  |  | inactive |  | inactive
CCCCCCCCCCCCCOS(=O)(=O)O | inactive | inactive | inactive |  | 61.1 µM (active) | inactive |  |  |  |  |  |  |  |  |  |  |  |  | 
CC12CC3CC(C)(C1)CC(N)(C3)C2 | inactive | inactive | inactive | inactive | inactive | inactive | inactive | inactive |  | inactive |  |  |  | inactive | inactive |  | inactive | inactive | inactive
O=C1[C@@H]2[C@H]3CC[C@H](C3)[C@@H]2C(=O)N1CCCCN1CCN(c2ncccn2)CC1 | inactive | inactive | inactive |  | inactive |  | inactive | inactive | inactive | inactive | inactive |  |  |  | inactive |  | inactive | inactive | inactive
CC1=C2[C@@H]([C@H](C)CC[C@H]2/C=C(\C)C(=O)O)[C@H](O)C1 | inactive | inactive | inactive | inactive | inactive | inactive |  | inactive | inactive |  | inactive | inactive | inactive | inactive |  |  | inactive |  | inactive
O=C(Nc1ccc(C(=O)O)c(O)c1)c1ccccc1 | inactive | inactive | inactive | inactive | inactive |  | inactive | inactive | inactive | inactive | inactive |  |  | inactive | inactive | inactive | inactive |  | inactive
O=C1OC(=O)c2c(Br)c(Br)c(Br)c(Br)c21 | inactive | inactive | inactive |  | inactive | inactive | inactive | inactive | inactive | inactive | inactive |  |  | inactive | inactive | inactive | inactive |  | inactive
